Results filed as inconclusive are left out. Activity calls are given as the source filed them. Unless noted, the call rests on the fitted dose curve.
Columns and labels:
[1] = molecular target: Estrogen receptor (Homo sapiens) (UniProt P03372); assay: qHTS assay to identify small molecule agonists of the estrogen receptor alpha (ER-alpha) signaling pathway in the presence of an antagonist (AID 1259383); further: top concentration of the series differs between compounds; nearly all actives have a fitted effect of over 15% in size
Method in brief: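 VM7Luc4E2 cells (endogenous full-length ER-alpha, 4×ERE-luciferase) were precultured 5 days in phenol red-free medium with 10% charcoal-stripped FBS, given 10.0nM ICI-182,780 (final), then treated with compounds at 15 concentrations for 22hr at 37C; luminescence read with ONE-Glo.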

[2] = qHTS assay to identify small molecule agonists or antagonists of the thyroid stimulating hormone receptor (TSHR) signaling pathway - wild type cell line counter screen (AID 1259384)
Method in brief: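 Wild-type Hek293 cells, 800/well, 18 h at 37C, then compound with Ro20-1724 for 30 min RT. cAMP by HTRF (cAMP-d2/anti-cAMP cryptate), 1 h RT, fluorescence read. 15 concentrations, triplicates.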

[3] = molecular target: Thyrotropin receptor (Homo sapiens) (UniProt P16473); assay: qHTS assay to identify small molecule antagonists of the thyroid stimulating hormone receptor (TSHR) signaling pathway (AID 1259385); further: nearly all actives have a fitted effect of over 20% in size
Method in brief: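 TSHR-HEK293 cells (800/well) plated 18 h, then compounds with Ro20-1724 and TSH at 1.5 ng/mL final, 30 min at room temperature. cAMP quantified by HTRF (cAMP-d2/anti-cAMP-cryptate, 1 h); 15 concentrations in triplicate.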

[4] = qHTS assay to identify small molecule agonists of the estrogen receptor alpha (ER-alpha) signaling pathway in the presence of an antagonist - cell viability counter screen (AID 1259386; active means well fitted curve in the direction sought with a large enough effect in the repeat runs; an effect the other way counts as inactive or inconclusive;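 further: series mostly up to about 92 µM; cells exposed to compounds for 22 h at 37 °C before the viability read; nearly all actives have a fitted effect of over 30% in size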)
Method in brief: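 VM7Luc4E2 cells (endogenous full-length ER-alpha, 4×ERE-luciferase) were held 5 days in phenol red-free medium with 10% charcoal-stripped FBS, plated, then given 10.0nM ICI-182,780 and compounds at 15 concentrations for 22hr at 37C; viability read by CellTiter-Fluor fluorescence.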

[5] = molecular target: Progesterone receptor (Homo sapiens) (UniProt P06401); assay: qHTS assay to identify small molecule agonists of the progesterone receptor (PR) signaling pathway (AID 1346784); further: nearly all actives have a fitted effect of over 30% in size
Method in brief: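 Agonist mode, quantitative HTS format in a HEK 293T line expressing a UAS-controlled beta-lactamase reporter; 16 hr compound exposure at 37C in 2% charcoal-stripped FBS, then LiveBLAzer B/G FRET fluorescence.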

[6] = molecular target: Progesterone receptor (Homo sapiens) (UniProt P06401); assay: qHTS assay to identify small molecule antagonists of the progesterone receptor (PR) signaling pathway (AID 1346795; active means well fitted inhibition curve with a large enough effect in the signal ratio in the repeat runs, not every such curve was filed as active; the % refers to the signal ratio)
Method in brief: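 HEK293T PR-UAS-bla reporter cells in charcoal-stripped serum (2%) received compound after a 6 hr settling period, followed by R5020 agonist at 1 nM final; 16 hr incubation preceded the FRET substrate step and fluorescence measurement.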

[7] = qHTS assay to identify small molecule agonists of the progesterone receptor (PR) signaling pathway - cell viability counter screen (AID 1346799); further: nearly all actives have a fitted effect of over 45% in size
Method in brief: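 Counter screen for cytotoxicity: compound-treated PR-UAS-bla HEK293T cells (16 hr, 37C, 5% CO2) were assayed with CellTiter-Glo, luminescence measured after 30 min at room temperature.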

[8] = qHTS assay to identify small molecule antagonists of the TGF-beta/Smad signaling pathway - cell viability counter screen (AID 1346824; active means well fitted curve in the direction sought with a large enough effect in the repeat runs; an effect the other way counts as inactive or inconclusive; further: nearly all actives have a fitted effect of over 50% in size)
Method in brief: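 SBE-bla HEK 293T cells, incubated overnight, then compound plus 0.25 ng/mL TGF-beta1 (stock added) for 5 hr at 37 C. Viability was read in the same wells by CellTiter-Glo luminescence after 30 min at room temperature.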

[9] = qHTS assay to identify small molecule agonists of the TGF-beta/Smad signaling pathway - cell viability counter screen (AID 1346829; active means well fitted curve in the direction sought with a large enough effect in the repeat runs; an effect the other way counts as inactive or inconclusive; further: top concentration of the series differs between compounds; nearly all actives have a fitted effect of over 45% in size)
Method in brief: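 HEK 293T SBE-bla line, 5 hr compound exposure at 37 C, multiplexed CellTiter-Glo viability read by luminescence.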

[10] = qHTS assay to identify small molecule antagonists of the progesterone receptor (PR) signaling pathway - cell viability counter screen (AID 1346798; active means well fitted curve in the direction sought with a large enough effect in the repeat runs; an effect the other way counts as inactive or inconclusive; further: series mostly up to about 92 µM; nearly all actives have a fitted effect of over 50% in size)
Method in brief: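 Same-well multiplex: after 16 hr at 37C with compound and R5020 stimulation, HEK293T cells carrying a UAS-bla reporter received LiveBLAzer substrate (2 hr RT), then CellTiter-Glo (30 min RT) for luminescent viability.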
On the % scale 0 is the no-effect control and ±100 the full control effect.

Chain of Progesterone receptor (Homo sapiens) (P06401 whole entry, looked up): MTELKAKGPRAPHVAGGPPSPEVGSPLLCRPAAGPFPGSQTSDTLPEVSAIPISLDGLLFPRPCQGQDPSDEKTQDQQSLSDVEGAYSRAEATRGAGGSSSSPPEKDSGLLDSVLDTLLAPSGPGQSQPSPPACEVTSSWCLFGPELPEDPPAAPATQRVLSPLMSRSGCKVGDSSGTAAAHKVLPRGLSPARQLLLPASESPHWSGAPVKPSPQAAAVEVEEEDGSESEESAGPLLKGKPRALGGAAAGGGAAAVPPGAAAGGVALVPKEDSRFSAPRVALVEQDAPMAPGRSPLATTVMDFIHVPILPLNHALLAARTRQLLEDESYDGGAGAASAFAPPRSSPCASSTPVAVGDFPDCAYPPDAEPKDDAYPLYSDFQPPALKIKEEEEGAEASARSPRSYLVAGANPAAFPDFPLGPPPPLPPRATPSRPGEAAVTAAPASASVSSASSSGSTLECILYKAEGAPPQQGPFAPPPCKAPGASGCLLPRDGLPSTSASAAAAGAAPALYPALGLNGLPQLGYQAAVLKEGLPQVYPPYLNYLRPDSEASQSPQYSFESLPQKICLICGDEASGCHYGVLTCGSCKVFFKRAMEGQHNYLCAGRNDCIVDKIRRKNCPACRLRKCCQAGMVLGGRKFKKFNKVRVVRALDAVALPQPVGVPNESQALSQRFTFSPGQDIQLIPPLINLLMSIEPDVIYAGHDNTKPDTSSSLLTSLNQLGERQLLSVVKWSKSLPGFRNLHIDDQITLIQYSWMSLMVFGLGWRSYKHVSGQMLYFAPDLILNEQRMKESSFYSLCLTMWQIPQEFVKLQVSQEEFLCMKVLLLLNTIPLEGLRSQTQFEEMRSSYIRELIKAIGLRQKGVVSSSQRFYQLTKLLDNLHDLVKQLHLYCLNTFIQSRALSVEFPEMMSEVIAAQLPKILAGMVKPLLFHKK
Chain of Estrogen receptor (Homo sapiens) (P03372 whole entry, looked up): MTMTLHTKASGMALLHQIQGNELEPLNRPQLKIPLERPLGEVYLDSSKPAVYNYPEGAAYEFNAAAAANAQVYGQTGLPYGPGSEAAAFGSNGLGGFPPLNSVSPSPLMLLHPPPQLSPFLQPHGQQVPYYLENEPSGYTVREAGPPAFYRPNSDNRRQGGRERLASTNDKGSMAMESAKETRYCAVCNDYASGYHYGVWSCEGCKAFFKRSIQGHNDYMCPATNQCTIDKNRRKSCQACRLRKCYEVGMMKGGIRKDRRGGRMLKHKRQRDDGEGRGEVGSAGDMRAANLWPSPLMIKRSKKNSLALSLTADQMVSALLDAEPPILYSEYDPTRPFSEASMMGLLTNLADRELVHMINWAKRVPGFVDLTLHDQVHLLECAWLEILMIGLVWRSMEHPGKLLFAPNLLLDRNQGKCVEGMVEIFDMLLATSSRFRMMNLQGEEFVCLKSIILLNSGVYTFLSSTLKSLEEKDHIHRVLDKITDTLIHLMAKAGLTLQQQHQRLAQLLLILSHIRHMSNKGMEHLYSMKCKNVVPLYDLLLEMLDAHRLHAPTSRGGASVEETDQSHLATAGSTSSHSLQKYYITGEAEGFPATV
Chain of Thyrotropin receptor (Homo sapiens) (P16473 whole entry, looked up): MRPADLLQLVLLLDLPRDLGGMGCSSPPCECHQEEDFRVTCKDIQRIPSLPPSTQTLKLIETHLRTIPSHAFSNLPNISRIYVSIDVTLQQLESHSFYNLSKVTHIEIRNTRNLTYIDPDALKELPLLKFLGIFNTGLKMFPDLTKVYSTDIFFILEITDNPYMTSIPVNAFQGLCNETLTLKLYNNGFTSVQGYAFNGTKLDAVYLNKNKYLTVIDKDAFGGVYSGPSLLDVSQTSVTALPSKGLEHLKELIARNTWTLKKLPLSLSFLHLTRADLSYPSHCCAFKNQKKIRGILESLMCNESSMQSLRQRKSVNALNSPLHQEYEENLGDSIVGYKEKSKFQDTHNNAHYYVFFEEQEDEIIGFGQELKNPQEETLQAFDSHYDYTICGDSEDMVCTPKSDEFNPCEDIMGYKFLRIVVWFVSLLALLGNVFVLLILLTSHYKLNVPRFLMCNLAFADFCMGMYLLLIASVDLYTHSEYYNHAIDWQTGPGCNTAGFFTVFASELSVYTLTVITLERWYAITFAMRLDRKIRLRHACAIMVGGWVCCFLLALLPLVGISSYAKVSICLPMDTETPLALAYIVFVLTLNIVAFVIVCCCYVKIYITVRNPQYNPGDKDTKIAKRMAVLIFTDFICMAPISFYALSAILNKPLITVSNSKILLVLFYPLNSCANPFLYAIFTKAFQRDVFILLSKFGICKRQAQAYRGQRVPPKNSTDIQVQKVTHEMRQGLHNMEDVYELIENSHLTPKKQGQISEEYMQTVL

CCC(C)(C)C
inactive: Potency [1] | outcome [2] | outcome [3] | outcome [4] | Potency [5] | Potency [6] | Potency [7] | outcome [8] | outcome [9]

O=Cc1ccc(C(=O)O)cc1
inactive: Potency [1] | outcome [2] | outcome [3] | outcome [4] | Potency [5] | Potency [6] | outcome [10] | Potency [7] | outcome [8] | outcome [9]

CC/C=C/CCCCCCCCCCOC(C)=O
inactive: Potency [1] | outcome [2] | outcome [3] | outcome [4] | Potency [5] | Potency [6] | Potency [7] | outcome [8] | outcome [9]

C=CC(=O)OCC[N+](C)(C)C
inactive: Potency [1] | outcome [2] | outcome [3] | outcome [4] | Potency [5] | Potency [6] | outcome [10] | Potency [7] | outcome [8] | outcome [9]

COC(=O)/C=C(\C)CCC=C(C)C
inactive: Potency [1] | outcome [2] | outcome [3] | outcome [4] | Potency [5] | Potency [6] | outcome [10] | Potency [7] | outcome [8] | outcome [9]

CC(=O)/C=C/C=C1/C2CCC(C2)C1(C)C (centres undefined)
inactive: Potency [1] | outcome [2] | outcome [3] | outcome [4] | Potency [5] | Potency [6] | outcome [10] | Potency [7] | outcome [8] | outcome [9]

CC(C)C(=O)Nc1cccc(C2CN3CCSC3=N2)c1 (centres undefined)
inactive: Potency [1] | outcome [2] | outcome [3] | outcome [4] | Potency [5] | Potency [6] | outcome [10] | outcome [8] | outcome [9]

CCCCC(O)/C=C(C)/C=C/C=C/C(=O)N1CCCC1=O (centres undefined)
inactive: Potency [1] | outcome [2] | outcome [3] | outcome [4] | Potency [5] | Potency [6] | outcome [10] | outcome [9]

CC(=O)SCC(CC(=O)c1ccc(C)cc1)C(=O)O (centres undefined)
inactive: Potency [1] | outcome [2] | outcome [3] | outcome [4] | Potency [5] | Potency [6] | outcome [10] | Potency [7] | outcome [9]

O=CN1CCCCC1
inactive: Potency [1] | outcome [2] | outcome [3] | outcome [4] | Potency [5] | Potency [6] | outcome [10] | Potency [7] | outcome [8] | outcome [9]

C/C(=N\O)c1ccc(OCC(=O)N2CCCCC2)cc1
inactive: Potency [1] | outcome [2] | outcome [3] | outcome [4] | Potency [5] | Potency [6] | outcome [10] | Potency [7] | outcome [8] | outcome [9]

CC(=O)Nc1ccc(OCCOCCOc2ccc(NC(C)=O)cc2)cc1
inactive: Potency [1] | outcome [2] | outcome [3] | outcome [4] | Potency [5] | Potency [6] | outcome [10] | Potency [7] | outcome [8] | outcome [9]

NS(=O)(=O)c1cc2c(cc1C(F)(F)F)NCNS2(=O)=O
inactive: Potency [1] | outcome [2] | outcome [3] | outcome [4] | Potency [5] | Potency [6] | outcome [10] | Potency [7] | outcome [8] | outcome [9]

CC(=O)Oc1ccc(C(C)=O)cc1
inactive: Potency [1] | outcome [2] | outcome [3] | outcome [4] | Potency [7] | outcome [9]

CCCCCCCC(=O)N(C)C
inactive: Potency [1] | outcome [4] | Potency [5] | Potency [6] | outcome [9]

CC(C)(C)C(=O)CC(=O)C(C)(C)C
inactive: Potency [1] | outcome [2] | outcome [3] | Potency [5] | Potency [6] | outcome [10] | Potency [7] | outcome [8] | outcome [9]

CC(C)(C)OC(=O)c1ccccc1C(=O)O
inactive: Potency [1] | outcome [2] | outcome [3] | Potency [5] | Potency [6] | Potency [7] | outcome [8] | outcome [9]

BrCCOc1ccccc1
inactive: Potency [1] | outcome [4] | Potency [6] | outcome [10] | outcome [8] | outcome [9]

Cc1nc2ccc(Cl)cc2[nH]1
inactive: Potency [1] | outcome [2] | outcome [4] | Potency [6] | outcome [8] | outcome [9]

Cc1ccccc1OCC(=O)O
inactive: Potency [1] | outcome [4] | Potency [5] | Potency [6] | outcome [10] | Potency [7] | outcome [9]

CSC(=O)c1cccc2nnsc12
inactive: Potency [1] | outcome [2] | outcome [3] | outcome [4] | outcome [9]

O=C1CCCc2c(O)cccc21
inactive: Potency [1] | outcome [4] | Potency [5] | Potency [6] | outcome [10] | Potency [7] | outcome [8] | outcome [9]

Cc1ccc(N)nc1
inactive: Potency [1] | outcome [2] | outcome [3] | Potency [5] | Potency [6] | outcome [10] | Potency [7] | outcome [8] | outcome [9]

CN(C)CCCN(C)C
inactive: activation [1] -2.43% [at 8.39 µM] | cAMP activity change [2] 3.11% [at 8.39 µM] | activity change, negative = inhibition [3] 4.29% [at 8.39 µM] | activity change, negative = inhibition [6] 12.8% [at 8.39 µM] | activity change, negative = cytotoxicity [7] 1.47% [at 8.39 µM] | viability change, negative = cytotoxic [8] -1.68% [at 6.97 µM] | activity change, negative = cytotoxicity [9] 0.619% [at 6.97 µM]

O=S(=O)(O)c1ccc(Cl)cc1
inactive: Potency [1] | outcome [4] | Potency [5] | Potency [6] | outcome [10] | Potency [7] | outcome [8] | outcome [9]

CC1=C(O)C(=O)CO1
inactive: Potency [1] | outcome [4] | Potency [5] | Potency [6] | outcome [10] | outcome [9]

O=C1c2ccccc2C(=O)N1CO
inactive: Potency [1] | outcome [2] | outcome [3] | Potency [5] | Potency [6] | outcome [10] | Potency [7] | outcome [8] | outcome [9]

CC(CN1CC(=O)NC(=O)C1)N1CC(=O)NC(=O)C1 (centres undefined)
inactive: Potency [1] | outcome [4] | Potency [6] | outcome [10] | outcome [8] | outcome [9]
